Compound activity (PubChem)
IMPase cell inh – IMPase inhibition in cells; CHO-M1 cells, IP1 accumulation, HTRF TR-FRET ratio; P97697; inhibition (IP1 accumulation), % at 46.1 µM; 120,000 tested, under 10 active; AID 901; active = well fitted curve in the direction sought with a large enough effect in the signal ratio, not every such curve was filed as active; inconclusive = small, poorly fitted or top-dose-only effect, or a change in a side signal; inactive = no such curve, though single readings can be large or run the other way; the % refers to the signal ratio;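 also: cells stimulated with carbachol in lithium chloride buffer; plate controls were DMSO basal wells for no effect and reference inhibitor wells for full effect; higher means more IMPase inhibition seen as more IP1 and lower FRET ratio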
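The IP-One HTRF competitive assay in carbachol-stimulated CHO-M1 cells quantifies cellular IP1. Compounds spanned up to 46 uM final, and activity is expressed as AC50 from concentration-response fits of the ratio and donor data.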
15-hLO-2 inh – inhibitors of human 15-lipoxygenase 2 (ALOX15B); AID 881; 0.56% of 110,000 active; O15296; Potency, µM (doses to about 57.1 µM), without a hit: at the top dose activity change, negative = inhibition, actives largely listed as inhibitors; purified 15hLO-2, xylenol orange hydroperoxide absorbance; also: potency is read from the fitted curve at half-maximal effect; nearly all actives have a fitted effect of over 60% in size
Target sequence (O15296 whole entry, looked up): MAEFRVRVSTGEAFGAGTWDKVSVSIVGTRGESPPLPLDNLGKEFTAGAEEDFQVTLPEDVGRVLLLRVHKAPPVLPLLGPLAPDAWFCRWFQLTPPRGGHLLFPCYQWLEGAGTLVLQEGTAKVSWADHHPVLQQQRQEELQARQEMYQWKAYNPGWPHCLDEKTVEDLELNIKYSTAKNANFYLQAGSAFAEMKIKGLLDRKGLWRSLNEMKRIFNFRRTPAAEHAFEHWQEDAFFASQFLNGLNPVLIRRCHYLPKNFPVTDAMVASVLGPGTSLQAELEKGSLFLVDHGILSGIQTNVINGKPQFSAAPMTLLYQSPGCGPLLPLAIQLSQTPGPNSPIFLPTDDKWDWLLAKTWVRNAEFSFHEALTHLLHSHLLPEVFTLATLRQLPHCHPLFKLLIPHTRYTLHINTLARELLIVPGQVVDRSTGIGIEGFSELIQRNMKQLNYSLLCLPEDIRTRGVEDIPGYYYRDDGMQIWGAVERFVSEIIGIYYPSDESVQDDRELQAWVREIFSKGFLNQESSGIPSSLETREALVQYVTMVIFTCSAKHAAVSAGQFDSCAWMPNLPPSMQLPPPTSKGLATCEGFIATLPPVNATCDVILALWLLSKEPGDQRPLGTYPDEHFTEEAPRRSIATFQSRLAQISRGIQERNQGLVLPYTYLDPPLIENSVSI
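Read-out: hydroperoxide product oxidises ferrous iron, measured as xylenol orange complex via the 573-to-405 nm absorbance ratio after 30 min. Reaction: 50 nM enzyme, 15 min compound preincubation, 45 uM arachidonic acid, 90 min RT, Hepes pH 7.5 with Triton X-100.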
ALOX12 inhib – inhibitors of human 12-lipoxygenase (ALOX12); P18054; purified 12-hLO, xylenol orange hydroperoxide absorbance; Potency, µM (series often up to 57.1 µM), for inactives: at the top dose activity change, negative = inhibition, usual class: inhibitors; 0.12% of 150,000 active; AID 1452; also: potency is read from the fitted curve at half-maximal effect; nearly all actives have a fitted effect of over 55% in size
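Lipoxygenase turnover measured by absorbance at 573 and 405 nm after Fe-XO development. Human 12hLO 150 nM, arachidonate 40 uM, pH 7.0 Hepes buffer with detergent; 15 min compound preincubation, 30 min reaction.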
PNC assembly inh – blocks assembly of the perinucleolar compartment | PC3M PTB-GFP, PNC prevalence imaging, 16 h; stronger effect = lower value | activity change (PNC), negative = inhibition, % at 10 µM | 3.1% of 140,000 active | AID 2417;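 active = readout at or below -70, meaning at least 70% loss of cells showing the perinucleolar compartment, a nuclear body marking cancer cells; inconclusive = readout between -30 and a set limit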;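 also: plate controls were DMSO wells for no effect and camptothecin positive control wells for full effect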
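Read-out is percentage of cells bearing a perinucleolar compartment, from automated 20x imaging of fixed, Hoechst-stained PC3M PTB-GFP cells. Cells were seeded 4 h, then exposed 16 h to compound (23 nl of library stock) in duplicate plates.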
IMPase Li inh – membrane-permeable IMPase blocker, potentiated with lithium; CHO-M1 cells, IP1 TR-FRET (IP-One), carbachol + lithium; Potency, µM (highest dose often 59.4 µM), for inactives: at the highest dose activity, negative = IMPase inhibition, actives largely listed as inhibitors; 0.35% of 210,000 active; AID 1457;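 also: IP1 builds up when IMPase is blocked and the TR-FRET signal falls; potency is read from the fitted curve at half-maximal effect; plate controls were basal vehicle for no effect and high inhibitor control for full effect; nearly all actives have a fitted effect of over 50% in size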
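IP1 accumulation measured by competitive TR-FRET in lysed CHO-M1 cells after 30 min compound exposure at 37C, with a small lithium addition to potentiate weak responses. Hill-equation AC50 from ratio and donor-channel data.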
Starred values were filed as active, the others as inactive; ? = inconclusive; · = not tested or not shown; [ ] = dose if it differs, or a comment. This is one part of a sample in which hits are shown more often than they occur. Unless noted, calls follow the shape of the dose curve; as a rule, active = well fitted curve in the direction sought with a large enough effect; inconclusive = small, poorly fitted or top-dose-only effect, or another doubt; inactive = no such curve, though single readings can be large; an effect the other way counts as inactive or inconclusive. Unless noted, % is scaled to controls: 0 for no effect and ±100 for the full control effect.

SMILES	IMPase cell inh	15-hLO-2 inh	ALOX12 inhib	PNC assembly inh	IMPase Li inh
O=C(N/N=C/c1ccc(N2CCOCC2)o1)c1ccccc1[N+](=O)[O-]	·	·	1.4%	8.8	14.7%
CC(C)(C)C1CCc2c(sc(NC(=O)c3ccco3)c2C(N)=O)C1 (stereo not given)	?	·	2.6%	-20.2	5.62µM*
CCC1=C(OC(=O)N(CC)CC)N2C(=O)OC(=NCCOC)[C@]2(C)[C@H]2C1=CC[C@H]1C(=O)N(CC)C(=O)[C@H]12	·	21.9%	3.5%	·	-3.6%
CCOC(=O)c1c(C)n(C)c2ccc(O)c(CN3CCN(C)CC3)c12	7.4	-4.9%	-2.6%	-15.6	17.9%[38.3 µM]
Cc1ccnc(NC(=S)NC(=O)c2cncc(Br)c2)c1	·	·	-1.1%	-100.0*	7.2%
O=C(CSc1nnc(SCc2ccc(Cl)cc2)s1)N/N=C/c1c[nH]c2ccccc12	·	·	-0.6%	-82.5*	-0.7%
CC(C)=C1C(=O)C(c2ccccc2)=C2CN3C(=O)N(CCc4ccccc4)C(=O)[C@]3(C)[C@H]21	·	-7.1%	-7.4%	·	6.1%
O=C(O)c1cc(-c2ccc(Cl)s2)nc2ccccc12	·	·	·	·	11.2µM*
Cc1nc2sc3c(c2c(=O)[nH]1)CCCC3	·	-7.0%[11.4 µM]	3.9%[11.4 µM]	·	4.0%
CCc1cccc(NS(=O)(=O)c2c(C)n[nH]c2C)c1	4.3	·	1.1%	-100.0*	-0.3%
O=[N+]([O-])c1ccc(Cl)c(CN2CCC(O)CC2)c1	·	·	-4.3%	-123.8*	0.0%
CCn1c(CSCc2ccccc2)n[nH]c1=S	·	·	·	·	-1.8%
COc1ccc(CC(=O)NC2=NCCS2)cc1	-6.1	4.1%	-4.2%	9.5	34.2%[38.3 µM]
Oc1ccc([C@@H]2CNCCc3c2cc(O)c(O)c3Cl)cc1	13.1	-25.4%	-14.8%	·	19.6%
CN(C)c1ncc2ncc(=O)n(CCc3ccccc3)c2n1	·	-3.8%	·	·	9.2%
COc1ccc(C)cc1-n1nnnc1SCC(=O)NC(=O)NCc1ccco1	-9.5	-12.5%	-7.6%	-81.0*	13.9%[38.3 µM]
Cn1c(CCN2CCCCC2)nc2cc(NS(=O)(=O)c3ccc(Cl)cc3)ccc21	10.3	50.9%	?	-92.6*	27.6%[38.3 µM]
CCC(C)NC(=O)C1c2cc(OC)c(OC)cc2C(=O)N(C)C1c1ccc(OC)cc1 (stereo not given)	-7.0	·	1.9%	-100.0*	0.0%
Cc1cc(C)c(S(=O)(=O)N(C)CC(=O)N2CCCCC2)c(C)c1	?	7.1%	0.4%	-15.6	5.9%[38.3 µM]
O=C(OCc1cc2ccccc2[nH]c1=O)c1ccncc1	?	·	0.5%	-100.0*	4.3%
CCCCCCCNC(=O)c1ccc(N2CCC3(CC2)OCCO3)c([N+](=O)[O-])c1	7.2	·	-3.7%	-119.3*	30.8%
O=C(NCc1ccco1)C12CN(Cc3ccccc3)CC1C(c1cccc([N+](=O)[O-])c1)=NO2 (stereo not given)	2.7	-14.8%	-1.9%	-86.1*	21.3%[38.3 µM]
Cc1ccc(NC(=O)c2ccccc2NS(=O)(=O)c2ccc(Cl)s2)cc1	·	·	-3.2%	-82.3*	8.6%
O=C(O)C1C2CCC(C2)C1C(=O)NCc1ccco1 (stereo not given)	2.3	-6.1%	-0.1%	-100.0*	-0.5%[38.3 µM]
N#Cc1ccc(N2C(=O)[C@@H]3C(C(=O)C(c4ccccc4)c4ccccc4)=NN[C@@H]3C2=O)cc1	·	·	-1.1%	25.5	-3.1%
SMILES	IMPase cell inh	15-hLO-2 inh	ALOX12 inhib	PNC assembly inh	IMPase Li inh
COc1ccc(C(=O)OCc2cc3cccc(C)c3[nH]c2=O)cc1	6.2	-1.1%	-5.0%	-7.2	10µM*
O=C(NC(Cc1c[nH]c2ccccc12)C(=O)Nc1ccc(F)c([N+](=O)[O-])c1)c1cccs1 (stereo not given)	15.0	·	-9.3%	-119.3*	11.1%
COCCNC(=O)c1ccccc1NC(=O)c1ccccc1N(C)S(C)(=O)=O	·	·	3.8%	-110.7*	-7.8%
CC(C)NC(=O)Nc1cccs1	3.7	·	-4.6%	-100.0*	-0.1%
Cc1ccc(/C=C2\CCC3=C2OC(N)=C(C#N)C3c2ccc(C)cc2)cc1 (stereo not given)	-8.0	4.3%	-28.7%	?	-4.7%[38.3 µM]
CCNC(=S)NS(=O)(=O)c1ccc(C)cc1	-7.0	·	0.5%	-84.9*	·
CC(=O)c1ccc(S(=O)(=O)N2CCC(NC(=O)Nc3cccc(F)c3)CC2)cc1	·	·	·	·	-3.5%
CCN(CC)c1ccc(C2C(C(=O)OC(C)C)C(=O)CC(C)(O)C2C(=O)OC(C)C)cc1 (stereo not given)	2.3	1.7%	-3.3%	-113.4*	16.5%[38.3 µM]
Cc1cccc(NC(=O)C2CCCN(S(=O)(=O)c3c(C)[nH]c(=O)[nH]c3=O)C2)c1C (stereo not given)	5.1	·	·	·	·
COc1ccc2c(c1)c1nnc(SCC(=O)N3C(C)CCCC3C)nc1n2C (stereo not given)	4.2	3.5%	-2.0%	55.2	5.7%[38.3 µM]
COc1ccc(S(=O)(=O)N(CC(=O)N2CCOCC2)Cc2ccccc2)cc1	-4.7	·	3.7%	22.9	11.1%
CCOC(=O)c1c(CN(CC)CC)oc2cc(Br)c(O)cc12	15.8	18.4%	-3.5%	24.0	-0.3%[38.3 µM]
Cc1cccc(OCC(=O)Nc2cccc3cccnc23)c1C	2.8	·	·	·	·
CC1(C)CO[C@H](CC(=O)O)CN1	-3.8	25.6%	-0.7%	·	10.6%
O=c1c2c([N+](=O)[O-])cc([N+](=O)[O-])cc2sn1-c1ccc(Br)cc1	-0.6	·	3.16µM*	-7.0	4.3%
COc1ccc(C)cc1NS(=O)(=O)c1ccc(NC(=O)CN(c2cc([N+](=O)[O-])ccc2C)S(C)(=O)=O)cc1	·	·	-3.6%	?	5.4%
CCOC(=O)C1CCN(S(=O)(=O)c2ccc(-n3cnnn3)c(C)c2)CC1	2.7	4.4%	0.6%	-100.0*	-8.2%[38.3 µM]
